# Reference: PubChem BioAssay (NCI)
# Several values for one entry are separate records, joined by “and”; a condition that tells them apart may be missing. Equal values may be shown once. This is part of a sample that, as a whole, favours compounds with a hit. Of some 83,000 tested, about 20% had one in any assay.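 For each line, cells grew in 96-well plates with the test compound present at a single concentration for 48 hours.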 Activity calls are given as the source filed them. Rule for the calls: active = growth percent below 10; inactive = the rest.
# Tested on: HL-60(TB) leukemia
# Experiment: NCI-60 one-dose screen, 48 h (100 = growth as untreated, 0 = no growth, -100 = all killed)
# Details: 10 µM unless noted
row,SMILES,growth
1,c1ccc2c(N3CCCCC3)ncnc2c1,51.5% (inactive)
2,COc1cc2oc(-c3ccc(O)cc3)cc(=O)c2c(O)c1I,99% (inactive)
3,COc1cc(C2NC(=O)C(C#N)=C(Nc3cccc(C)c3)S2)ccc1O (stereo not given),84% (inactive)
4,COc1ccc(OC)c(-c2c(C#N)c(-c3cccs3)nc3c2c(-c2ccccc2)nn3-c2ccccc2)c1,107% (inactive)
5,CCCCCCCCOc1ccc(/C=N/Nc2cc(C)nc3ccc(Cl)cc23)cc1,13.5% (inactive)
6,COc1cc(C(=O)c2ccc3c(c2)OCO3)cc(OC)c1OC,1.04% (active) and 22.6% (inactive)
7,c1ccc(N2N=C(c3cccc(Nc4ccncc4)c3)CC2c2ccc3c(c2)OCO3)cc1 (stereo not given),-21.1% (active)
8,Cc1ccc(-c2nc3ccccn3c2/C=C2/C(=O)Nc3cc(Cl)ccc32)cc1,50.3% (inactive)
9,COc1ccc(/C=C/C(=O)c2cc(O)ccc2O)cc1,3.32% (active)
10,COc1cc(NC(=O)C#Cc2ccccc2)c(OC)cc1Cl,42.7% (inactive)
11,COc1ccc(/C=C/C(=O)c2c(C)nc3ccccc3c2/C=C/c2ccccc2)c(OC)c1,66.7% (inactive)
12,CCOC(=O)c1cn2ncnc(Oc3ccc(NC(=O)NCCN4CCOCC4)c(Cl)c3)c2c1C,101% (inactive)
13,CCN(CC)CCCC(C)Nc1ccnc2cc(Oc3ccccc3)ccc12 (stereo not given),69% (inactive) and 97.8% (inactive)
14,Cc1ccc(-c2cc(O)c(-c3ccc(C)cc3C)cc2O)c(C)c1,21.2% (inactive)
15,OCCCCCCNc1ncnc2cc(Cl)ccc12,88.9% (inactive)
16,Cc1nn(-c2ccccc2)c(Oc2ccccn2)c1-c1nc2ccccc2s1,85.3% (inactive)
17,COc1ccc(C(=O)c2no[n+]([O-])c2C(=O)c2ccc(OC)cc2)cc1,-79.7% (active)
18,CN1CC[C@@H](c2c(O)cc(O)c3c(=O)cc(-c4ccccc4Cl)oc23)[C@@H](O)C1,-29.1% (active)
19,CCN1CCC2(CC1)OC(c1ccccc1)C(c1ccccc1)O2 (stereo not given),103% (inactive)
20,COc1ccc(/C=N/C2=C(C#N)C(c3cccc(Cl)c3)c3c(ccc4ccccc34)O2)cc1 (stereo not given),-18.6% (active)
21,Oc1ccc2ccccc2c1N=Nc1nccs1,-44.3% (active)
22,COc1nc2ccccc2s1,94.5% (inactive)

row,SMILES,growth
1,CC(=O)OCC(=O)[C@@]1(O)CC[C@H]2[C@@H]3CC[C@@H]4C[C@H](O)CC[C@]4(C)[C@H]3C(=O)C[C@@]21C,94% (inactive)
2,CCN1CCN(C(=O)[C@]23CCC(C)(C)C[C@H]2C2=CC[C@@H]4[C@@]5(C)CC/C(=N/O)C(C)(C)[C@@H]5CC[C@@]4(C)[C@]2(C)CC3)CC1,-9.73% (active)
3,Cc1cc(C)n(Cc2cc(C(C)(C)C)cc(C(C)(C)C)c2)c(=O)c1C#N,100% (inactive)
4,Oc1c(Cl)cc(Cl)c2ccc(Cn3cc(-c4cc(F)cc(F)c4)nn3)nc12,2.85% (active)
5,COc1cc(/C=C2\Oc3cc(OCCCN4CCCC4)ccc3C2=O)cc(OC)c1,72.5% (inactive)
6,Cn1cc(-c2noc(-c3cn(C)c4ncc(F)cc34)n2)c2ccccc21,85.5% (inactive)
7,C=C(C)[C@@H]1CC[C@]2(C(=O)OCCCC[P+](c3ccccc3)(c3ccccc3)c3ccccc3)CC[C@]3(C)[C@H](CC[C@@H]4[C@@]5(C)CC[C@H](OC(=O)C(Cl)Cl)C(C)(C)[C@@H]5CC[C@]43C)[C@@H]12,-49.9% (active)
8,CCOC(=O)CSc1nnc(-c2cc3c([nH]c4ccccc43)c(-c3cccc(O)c3)n2)n1-c1ccc(C)cc1,45.3% (inactive)
9,CC(C)c1ccc(NC(=O)Nc2ccc(NC(=O)CCCC(=O)NOCc3ccccc3)cc2)cc1,17.9% (inactive)
10,O=S(=O)(Nc1ccc(Cl)cc1Cl)c1ccc(-c2cnc(C3CC3)o2)cc1,-0.119% (active)
11,Cc1cccc(Cc2cnc(NC(=O)/C=C/c3ccco3)s2)c1,-44.8% (active)
12,O=C(CO)C(O)C(O)C(O)C(O)CO (stereo not given),101% (inactive) and 102% (inactive)
13,O=C(Nc1nc2cc(C(=O)N3CCN(C(c4ccccc4)c4ccccc4)CC3)ccc2o1)c1ccc(NC2CCCCC2)c([N+](=O)[O-])c1,82% (inactive)
14,CCn1c(=S)sc2c(Nc3ccc(F)cc3)nc(-c3cccnc3)nc21,81.7% (inactive)
15,COc1ccc(/C=C/C(=O)c2ccc(OC)c(OC)c2)cc1O,81.5% (inactive)
16,CC1=Nc2cnc(Nc3ccc(OCCN4CCCCC4)cc3)nc2Nc2ccccc21,65.1% (inactive)
17,COC(=O)Nc1nc2ccc(Sc3ccccc3)cc2[nH]1,-5.94% (active)
18,CCC1S/C(=N\N=C(/C)c2ccc[nH]2)N(c2ccccc2)C1=O (stereo not given),-63.7% (active)
19,O=C1OC(c2ccc(-c3ccccc3)cc2)=C/C1=C/c1cccs1,75% (inactive)
20,Cc1n(Cc2ccc3ccccc3n2)cc[n+]1Cc1ccc2ccccc2c1,-32.9% (active)
21,O=C(CCN1C(=O)/C(=C/c2ccc(O)cc2)SC1=S)Nc1ccccc1,61.2% (inactive)
22,CCCCCN(CCCCC)CC(O)c1cc2c(c3ccccc13)CCCC2 (stereo not given),18.6% (inactive) and 58.1% (inactive)

row,SMILES,growth
1,O=C(c1cc2ccccc2o1)c1nn(-c2ccccc2)/c(=N/N=Cc2cn(-c3ccccc3)nc2-c2cc3ccccc3oc2=O)s1,98.2% (inactive)
2,CCCCC1(CC)COC(CCC)OC1 (stereo not given),115% (inactive)
3,C=C(C)[C@@H]1CC[C@]2(C(=O)O)CC[C@]3(C)[C@H](CC[C@@H]4[C@@]5(C)C/C(=C/c6ccc(OC)cc6)C(=O)C(C)(C)[C@@H]5CC[C@]43C)[C@@H]12,2.12% (active)
4,NC(N)=NC1CCCCC1,94.4% (inactive)
5,COc1ccc2[nH]cc(-c3nc(-c4cn(C)c5c(Cl)nccc45)cs3)c2c1,30.5% (inactive)
6,COc1cc(-c2cc(/C=C3\CCCCC3=O)[nH]n2)cc(OC)c1OC,97.9% (inactive)
7,O=C1N(Cc2ccccc2Cl)c2ccccc2C12NN=C(c1cccc(Cl)c1)S2 (stereo not given),28.7% (inactive)
8,N#Cc1c(NC(=O)c2cccc(Br)c2)sc2c1CCCC2,62.4% (inactive)
9,O=C(Cc1ccc(/C=C/C(=O)c2ncc[nH]2)cc1)Nc1ccccc1,7.76% (active)
10,C=C(C)[C@@H]1CC[C@@]2(C(=O)O)CC[C@]3(C)C(CCC4[C@@]5(C)CCC(OS(=O)(=O)c6ccccc6)C(C)(C)C5CC[C@]43C)C12 (stereo not given in full),21.4% (inactive)
11,O=C(O)c1ccc2c(c1)CCC2,68.3% (inactive)
12,O=C(/C=C/c1ccc(C(F)(F)F)cc1)c1ccc(Nc2nc(NCCO)nc(N3CCOCC3)n2)cc1,15.4% (inactive)
13,CNC(=O)c1cc(Oc2ccc(NC(=O)Nc3ccc(Cl)c(OC(C)C)c3)c(F)c2)ccn1,59.6% (inactive)
14,O=C(Nc1ccc(F)cc1)c1ccccc1,97.5% (inactive)
15,O=C(CC(O)c1ccccc1)Nc1ccccn1 (stereo not given),97.3% (inactive)
16,CC(=O)Nc1nc(C)c(C(=O)NNS(=O)(=O)c2ccccc2)s1,174% (inactive)
17,Nc1nonc1-c1nc2ccccc2n1Cc1ccc(F)cc1,21.5% (inactive)
18,S=c1ccc2ccccc2[nH]1,85.3% (inactive) and 97.6% (inactive)
19,Cc1cc(N2CCCCC2)nc(N(CCCNc2ccnc3cc(Cl)ccc23)Cc2ccco2)n1,-43.6% (active)
20,CCN(CC)CCCCCCNc1cc(OC)cc2cccnc12,-57.3% (active)
21,COc1ccc(/C=C(\C#N)c2cc(OC)c(OC)c(OC)c2)cc1,-31.4% (active)
22,O=C(Nc1ccc(Cl)cc1)c1cc2ccccc2cc1OP(=O)(O)O,37.3% (inactive)

row,SMILES,growth
1,COc1cc(/C=C/c2ccccc2)cc(OC)c1,96.2% (inactive)
2,COc1cccc2c(=O)c3c(sc12)c(N1CCNCC1)nc1ccccc13,-52.2% (active)
3,O=c1[nH]nnc2cc(Cl)ccc12,108% (inactive) and 100% (inactive)
4,CCN(CC)CCNC(=O)n1cc(-c2ccncc2)c(-c2cc(Cl)cc(OC)c2)n1,78% (inactive)
5,Cc1cs/c(=N\NC(=O)c2cc(-c3cc4ccccc4o3)nn2-c2ccccc2)n1-c1ccccc1,109% (inactive)
6,CCN(CC)c1ccc2c(c1)Oc1nc(N)c(C#N)c(N)c1C2Sc1ccc(OC)cc1 (stereo not given),-16.6% (active)
7,CO[C@H](C(=O)[C@@H](O)[C@@H](C)O)[C@@H]1Cc2cc3cc(OC4CC(OC5CC(O)C(O)C(C)O5)C(O)C(C)O4)c(C)c(O)c3c(O)c2C(=O)[C@H]1OC1CC(OC2CC(OC3CC(C)(O)C(O)C(C)O3)C(O)C(C)O2)C(O)C(C)O1 (stereo not given in full),3.88% (active)
8,COc1ccc(C2=C(c3cc(OC)c(OC)c(OC)c3)C(=O)CC2)cc1,11.1% (inactive)
9,CN(c1ccccc1)c1ccc2c(c1)OCCC21CC1Nc1cnccc1C(=O)O (stereo not given),65.3% (inactive)
10,O=C(CC(=O)c1ccccc1F)Nc1ccc([N+](=O)[O-])cc1,98.2% (inactive)
11,CCOC(=O)c1sc(Nc2ccc(Cl)cc2)nc1C,27.2% (inactive)
12,Cc1nc2ncnc(Cl)c2[nH]1,75.4% (inactive)
13,CCC1CCC(C)NC1 (stereo not given),99.4% (inactive)
14,COc1ccc(-c2nnc(-c3ccc4c(c3)nc(-c3ccncc3)n4C3CCCCC3)o2)cc1,46.1% (inactive)
15,CC(CCC#N)(CCC#N)C(=O)c1ccccc1,88.7% (inactive)
16,Oc1cccc(Nc2nccc(-c3ccc4ccccc4c3)n2)c1,0.229% (active)
17,COc1cc(-c2nnc(-c3c(-c4ccc(F)cc4)nc4ccccn34)o2)cc(OC)c1OC,102% (inactive)
18,C#CCOc1ccc2ncnc(Nc3cccc(CNC(=O)CCl)c3)c2c1,35.2% [8.25 µM] (inactive)
19,COc1ccc(/C=C/C(=O)c2cccc(NS(C)(=O)=O)c2)cc1,79.6% (inactive)
